Measurements from ChEMBL document CHEMBL1961873, “Compounds: GSK PKIS; Assays: Nanosyn kinase panel” (2012).

These molecules were tested against T1, Mitogen-activated protein kinase kinase kinase kinase 2 (Homo sapiens) (UniProt Q12851). Conditions: at 0.1 µM.
T1 sequence (whole entry): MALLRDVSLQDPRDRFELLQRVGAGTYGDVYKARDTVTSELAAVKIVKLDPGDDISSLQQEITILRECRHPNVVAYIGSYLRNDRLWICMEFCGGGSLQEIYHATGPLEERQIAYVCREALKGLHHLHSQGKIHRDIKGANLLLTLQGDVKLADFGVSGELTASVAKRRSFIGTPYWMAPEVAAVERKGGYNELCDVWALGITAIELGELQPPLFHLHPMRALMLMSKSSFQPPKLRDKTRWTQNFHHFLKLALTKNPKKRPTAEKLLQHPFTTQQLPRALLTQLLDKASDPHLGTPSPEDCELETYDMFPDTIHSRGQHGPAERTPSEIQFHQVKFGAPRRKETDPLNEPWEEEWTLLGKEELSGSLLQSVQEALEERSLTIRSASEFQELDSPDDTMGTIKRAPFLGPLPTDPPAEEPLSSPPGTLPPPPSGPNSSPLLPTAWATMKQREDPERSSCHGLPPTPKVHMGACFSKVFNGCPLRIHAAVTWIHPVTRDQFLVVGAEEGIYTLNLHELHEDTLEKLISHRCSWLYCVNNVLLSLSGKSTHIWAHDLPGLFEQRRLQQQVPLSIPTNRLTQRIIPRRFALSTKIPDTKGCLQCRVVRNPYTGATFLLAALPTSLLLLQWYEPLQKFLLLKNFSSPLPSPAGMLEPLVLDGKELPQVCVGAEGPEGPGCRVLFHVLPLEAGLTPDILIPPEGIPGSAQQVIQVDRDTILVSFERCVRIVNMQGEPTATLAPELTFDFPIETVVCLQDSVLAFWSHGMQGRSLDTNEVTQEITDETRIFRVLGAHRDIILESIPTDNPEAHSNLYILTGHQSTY

| Structure (SMILES) | inhibition |
| --- | --- |
| Fc1ccc(-c2nc3n(c2-c2ccncc2)CCS3)cc1 | 1.36% |
| Fc1ccc(-c2ncn(C3CCNCC3)c2-c2ccnc(Oc3ccc4c(c3)OCO4)n2)cc1 | 1.35% |
| Fc1ccc(-c2c(-c3ccncc3)nc3n2CCS3)cc1 | 1.02% |
| O=C(Nc1n[nH]c2nc(-c3ccc(O)cc3)c(Br)cc12)C1CC1 | 7% |
| CN(C)CCOc1ccc(-c2cc(-c3ccc4c(c3)CCC4=NO)c(-c3ccncc3)o2)cc1 | 2.2% |
| COc1ccc(C2=C(N3CCc4ccccc43)C(=O)NC2=O)cc1 | 0.85% |
| CN(c1ccc(NC(=O)Nc2c(Cl)cccc2Cl)cc1)c1ccnc(Nc2cccc(CS(C)(=O)=O)c2)n1 | 11.5% |
| Cc1ccc(C(=O)NC2CCC2)cc1-c1ccc(C(=O)NCC2CC2)cc1 | 0.91% |
| COc1cccc(-n2cnc3c(N/N=C/c4ccncc4)ncnc32)c1 | 1.19% |
| Cc1ccc(C(=O)NC(C)C)cc1-c1ccc(C(=O)NCC2CC2)cc1 | -0.39% |
| NC(=O)Cc1ccccc1Oc1nccc(-c2c(-c3ccc(F)cc3)ncn2C2CCNCC2)n1 | 0.65% |
| O=C1Nc2ccccc2/C1=C/Nc1ccc(-n2cncn2)cc1 | 2.9% |
| c1ccc(Oc2ccc(Nc3ncc(-c4ccccc4)o3)cc2)cc1 | 1.08% |
| COc1cc2ncn(-c3cc(OCc4ccccc4C(F)(F)F)c(C(C)=O)s3)c2cc1OC | 2.18% |
| COc1ccc2ncn(-c3cc(O[C@H](C)c4ccccc4Cl)c(C(N)=O)s3)c2c1 | 1.91% |
| CCc1nccc2c1nc(-c1nonc1N)n2CC | 2.12% |
| CN(C)c1ccc2c(c1)/C(=C/Nc1ccc(S(N)(=O)=O)cc1)C(=O)N2 | 5.66% |
| COc1cc2ncn(-c3cc(OCc4cccs4)c(C(N)=O)s3)c2cc1OC | 10.8% |

These molecules were tested against T1, Mitogen-activated protein kinase kinase kinase kinase 2 (Homo sapiens). Conditions: at 1 µM.

| Structure (SMILES) | inhibition |
| --- | --- |
| O=C1Nc2ccc(I)cc2C1=Cc1cc(Br)c(O)c(Br)c1 | 3.6% |
| CCS(=O)(=O)c1ccc(OC)c(Nc2ncc(-c3cccc(-c4ccccc4F)c3)o2)c1 | 2.38% |
| COc1ccc(-c2ccc3c(NC(=O)C4CC4)n[nH]c3n2)cc1 | 0.37% |
| CCc1ccc(Oc2nccc(-c3c(-c4ccc(F)cc4)ncn3C3CCNCC3)n2)cc1 | 15.4% |
| NCc1ccc(-n2c(-c3nonc3N)nc3cnccc32)cc1 | 18.2% |
| CN1CCN(CCCNc2nc3ccc(Oc4ccc(NC(=O)Nc5cc(C(F)(F)F)ccc5F)cc4)cc3[nH]2)CC1 | 8.26% |
| NS(=O)(=O)c1ccc(Nc2cc(-c3ccc(O)c(F)c3)n[nH]2)cc1 | 6.09% |
| NS(=O)(=O)c1ccc(N/N=C2\C(=O)Nc3ccc(-c4cnco4)cc32)cc1 | 4.85% |
| CCc1cccc(CC)c1/C=C/c1cncc(C(=O)NC)c1 | 0.32% |
| FC(F)(F)c1cccc(Nc2nccc(-c3cnn4nc(-c5ccccc5)ccc34)n2)c1 | 2.4% |
| COc1ccc2cc(-c3c(-c4ccncc4)nc(-c4ccc([S+](C)[O-])cc4C)n3C)ccc2c1 (configuration not stated) | 0.1% |
| CCS(=O)(=O)c1ccc(OC)c(Nc2ncc(-c3ccccc3Cl)o2)c1 | 5.1% |
| C[C@@H](Oc1cc(-n2cnc3ccc(OCC4CCN(C)CC4)cc32)sc1C(N)=O)c1ccccc1Cl | 13.9% |
| C[C@@H](Oc1cc(-n2cnc3ccc(OC4CCN(C)CC4)cc32)sc1C(N)=O)c1ccccc1Cl | 18.4% |
| CCN(CC)Cc1ccc(Nc2nccc(-c3cnn4ncccc34)n2)cc1 | 21.2% |
| Fc1ccc(-c2ncn(CCCN3CCOCC3)c2-c2ccncc2)cc1 | 1.14% |
| Fc1ccc(-c2nc3n(c2-c2ccncc2)CCS3)cc1 | 6.73% |

| Structure (SMILES) | inhibition |
| --- | --- |
| Fc1ccc(-c2ncn(C3CCNCC3)c2-c2ccnc(Oc3ccc4c(c3)OCO4)n2)cc1 | 9.73% |
| Fc1ccc(-c2c(-c3ccncc3)nc3n2CCS3)cc1 | 3.03% |
| O=C(Nc1n[nH]c2nc(-c3ccc(O)cc3)c(Br)cc12)C1CC1 | 34.4% |
| CN(C)CCOc1ccc(-c2cc(-c3ccc4c(c3)CCC4=NO)c(-c3ccncc3)o2)cc1 | 5.27% |
| COc1ccc(C2=C(N3CCc4ccccc43)C(=O)NC2=O)cc1 | 4.95% |
| CN(c1ccc(NC(=O)Nc2c(Cl)cccc2Cl)cc1)c1ccnc(Nc2cccc(CS(C)(=O)=O)c2)n1 | 32.9% |
| Cc1ccc(C(=O)NC2CCC2)cc1-c1ccc(C(=O)NCC2CC2)cc1 | 0.04% |
| COc1cccc(-n2cnc3c(N/N=C/c4ccncc4)ncnc32)c1 | 1.25% |
| Cc1ccc(C(=O)NC(C)C)cc1-c1ccc(C(=O)NCC2CC2)cc1 | 1.59% |
| NC(=O)Cc1ccccc1Oc1nccc(-c2c(-c3ccc(F)cc3)ncn2C2CCNCC2)n1 | 3.36% |
| O=C1Nc2ccccc2/C1=C/Nc1ccc(-n2cncn2)cc1 | 12.6% |
| c1ccc(Oc2ccc(Nc3ncc(-c4ccccc4)o3)cc2)cc1 | 1.62% |
| COc1cc2ncn(-c3cc(OCc4ccccc4C(F)(F)F)c(C(C)=O)s3)c2cc1OC | 7.42% |
| COc1ccc2ncn(-c3cc(O[C@H](C)c4ccccc4Cl)c(C(N)=O)s3)c2c1 | 11% |
| CCc1nccc2c1nc(-c1nonc1N)n2CC | 2.26% |
| CN(C)c1ccc2c(c1)/C(=C/Nc1ccc(S(N)(=O)=O)cc1)C(=O)N2 | 29.9% |
| COc1cc2ncn(-c3cc(OCc4cccs4)c(C(N)=O)s3)c2cc1OC | 36% |
